Source: PubChem BioAssay AID2326 (National Center for Advancing Translational Sciences (NCATS), 2010)
About 1,100 (0.41%) of roughly 270,000 compounds were called active. Inconclusive results (about 3%) are left out. This excerpt belongs to a sample that is enriched for actives. Values without a mark were called inactive. The call rests on the fitted dose curve.

experiment: qHTS Assay for Inhibitors of Influenza NS1 Protein Function; conditions: series mostly up to 46.1 µM; activity, positive = more growth: at the top concentration; further: actives are rising curves; nearly all actives have a fitted effect of over 50% in size
From the text: NIH Chemical Genomics Center [NCGC]
NIH Molecular Libraries Probe Centers Network [MLPCN]
Assay Submitter (PI): Daniel Engel
Influenza is a world-wide public health problem and emerging forms of the virus have the potential to cause a pandemic of equal or greater magnitude to the outbreaks recorded in 1918, 1957 or 1968. Vaccine development is proceeding and there also exist two classes of anti-influenza compounds. However these therapeutic modalities are neither fully effective nor widely enough available to fulfill global needs. In addition their potential usefulness against newly emergent strains is not known. Efforts are needed to develop novel agents against influenza virus, including broad-spectrum agents. Identification of small molecules that inhibit NS1 function either directly or by interfering with specific cellular pathways may be a key to increasing our defense against the virus.
We have miniaturized and optimized a cell based assay in which NS1 from influenza A is expressed in the budding yeast S. cerevisiae. NS1 is a multi-functional protein that counters the host innate immune response and facilitates viral versus cellular gene expression. Expression of NS1 causes a pronounced slow growth phenotype in yeast due to its intrinsic molecular activities. Small molecules that suppress the slow growth phenotype can be identified by a straightforward growth recovery assay using optical density (OD) as the measurement. The same yeast strain not expressing NS1 was used as positive control in the yeast growth recovery assay.
The yeast S. cerevisiae control and NS1 expressing cells were kindly supplied by laboratory of Dr. Daniel Engel, University of Virginia. Yeast starter cultures were stored in single use aliquots at -80C.
1. Yeast culture medium per liter: 1.2 g Yeast Nitrogen Base (w/out amino acids and Ammonium Sulphate), 5.0g Ammonium Sulphate, 0.77g -URA DO (drop-out) Supplement, adjust pH to 6.0. Adjust to 2% glucose prior to inoculating with yeast.
2. Yeast assay medium: 1.2 g Yeast Nitrogen Base (w/out amino acids and Ammonium Sulphate), 5.0g Ammonium Sulphate, 0.77g -URA DO (drop-out) Supplement, adjust pH to 6.0. Adjust to 2% D-galactose prior to inoculating with yeast.
1. Inoculate 100 mls of yeast culture medium with 1 ml of frozen yeast aliquote. Incubate overnight at 30C, 250RPM.
2. Harvest overnight culture at 4000 RPM and wash pellet with 15 mls H2O 3x.
3. Re-suspend washed pellet in 10 mls of yeast assay medium.
4. Prepare a 1:100 dilution of re-suspended culture in yeast assay medium.
5. Dispense 3.5 ul per well of reagents in step 4 in columns 2-48 in a black clear bottom 1536 well plate.
6. Dispense 3.5 ul per well of yeast assay medium in column 1 only.
7. Transfer 23 nl of compound per well.
8. Dispense 3.5 ul per well of yeast assay medium in columns 1-48.
9. Read plate using Viewlux protocol for optical density 600 (OD600) using excitation filter 600nm.
Potency means the concentration at half of the fitted maximal effect.

Row | SMILES | activity, positive = more growth | Potency
1 | CCN(CC(=O)Nc1ccc(C)c(S(=O)(=O)N(C)C)c1)Cc1ccccc1 | -2.09% | –
2 | Cn1c(CC(=O)Nc2ccccc2)nnc1SCC(=O)c1ccccc1 | – | 11.2 µM (active)
3 | O=C(N/N=C/c1ccccc1O)C1CCCC1 | -10.7% | –
4 | COc1ccc(/C=C2\SC(=O)N(CCC(=O)NC3CCS(=O)(=O)C3)C2=O)cc1 (stereo not given) | -18.3% | –
5 | Cc1nonc1C1CCCN1C(=O)c1cc(COc2cccc(C(F)(F)F)c2)on1 (stereo not given) | 1.92% | –
6 | Cc1cccc(C(=O)NC(=S)N(C)C2CCCCC2)c1 | -54.8% | –
7 | CC(C)c1ccc(OCC(=O)N2CCN(C)CC2)c(Br)c1 | -5.71% | –
8 | CN(C)S(=O)(=O)N1CCC(Oc2cccc(C(=O)NCCCC3CCCC3)c2)CC1 | -0.22% | –
9 | CCCc1[nH]nc2c1C(C1CC=CCC1)C(C#N)=C(N)O2 (stereo not given) | 6.91% | –
10 | COCCCNc1nc2c(-c3cccc(C)c3)nnn2c2ccc(Cl)cc12 | -31.8% | –
11 | Cc1nnc(NC(=O)Cn2c(=O)sc3ccccc32)s1 | 0.343% | –
12 | CC1CCN(C2=NC(=O)/C(=C/c3ccc(O)cc3)S2)CC1 | 15% | –
13 | COc1cc(CNCc2ccc(OC)c3ccccc23)cc(OC)c1OC | 12.4% | –
14 | COc1ccc2[nH]c(C(=O)N/N=C/c3cc(OC)c(OC)c(OC)c3)cc2c1 | -2.63% | –
15 | COc1ccc(C(=O)NC(=S)N2CCCCC2c2cccnc2)cc1OC (stereo not given) | -12% | –
16 | C1=C(N2CCOCC2)/C(=C/c2nc3ccccc3[nH]2)CC1 | – | 3.98 µM (active)
17 | CCc1ccc(C(=O)OCC(=O)Nc2cccc(S(=O)(=O)NC3=NCCCCC3)c2)cc1 | -22% | –
18 | CC(=O)N1c2ccc(S(=O)(=O)N3CCCC(C(=O)Nc4cccc(F)c4)C3)cc2CC1C (stereo not given) | 9.5% | –
19 | COc1ccc(C(=O)CC(=O)C(=O)Nc2cc([N+](=O)[O-])ccc2OC)cc1 | 8.6% | –
20 | COc1ccc(Nc2ncnc3ccc(Br)cc23)c(OC)c1 | -47.8% | –
21 | CSc1nccc(NC(=O)c2ccc(C(C)(C)C)cc2)n1 | -43.5% | –
22 | O=C(O)CC(c1ccccc1)n1cnnn1 (stereo not given) | -1.31% | –
23 | CCOc1ccccc1/C=N/Nc1nc2ccccc2o1 | -5.44% | –
24 | O=[N+]([O-])c1ccc2c(c1)Nc1nc3ccccc3nc1N2 | -62.4% | –
25 | Cc1ccc(NC(=S)NCCc2ccc(Cl)cc2)c(C)c1 | -44.7% | –

Row | SMILES | activity, positive = more growth | Potency
26 | Cc1ccc(CSc2nc(-c3ccccc3)c(C#N)c(=O)[nH]2)cc1 | 2.5% | –
27 | COc1cccc(-n2c(SCC(=O)NC3CCCCC3)nc3n[nH]c(C)c3c2=N)c1 | – | 3.16 µM (active)
28 | Cc1cc(C)nc(NC(=O)C(C)N2C(=O)c3ccccc3C2=O)n1 (stereo not given) | 3.33% | –
29 | Cc1ccc(NS(=O)(=O)c2ccc3c(c2)n(C)c(=O)c(=O)n3C)c(C)c1 | 3.06% | –
30 | CN(c1ccc(O)cc1)c1nc(-c2cccnc2)cs1 | -47.4% | –
31 | Cc1cccnc1CC(C)NC(=O)c1cc(COc2cncc(Cl)c2)on1 (stereo not given) | -7.9% | –
32 | Cc1ccc(NS(=O)(=O)c2ccc(-c3coc(C)n3)cc2)c(C)c1 | 4.83% | –
33 | O=C(NCCCN1CCOCC1)c1ccc2c(c1)N(Cc1cccc(F)c1)C(=O)c1ccccc1S2 | 2.04% | –
34 | CC(=O)N1CCc2c(sc(NC(=O)CCS(=O)(=O)c3ccccc3)c2C#N)C1 | -4.08% | –
35 | O=C(Nc1ccccc1)c1ccc2c(c1)OCCCO2 | -89.8% | –
36 | Cc1ccc(CSc2nsc(C)c2C#N)cc1 | -1.63% | –
37 | COc1ccc(NC(=O)CSc2nc3ccccc3c(=O)n2C)cc1 | 2.09% | –
38 | Cc1ccc(CNC(=O)C(=O)c2cn(CC(=O)N3CCCC3)c3ccccc23)cc1 | 1.2% | –
39 | OC(COc1ccc2ccccc2c1)CN1CCOCC1 (stereo not given) | 1.77% | –
40 | COCCN1C(=O)N(c2ccc(Cl)cc2)C(=O)C1CC(=O)Nc1cc(OC)cc(OC)c1 (stereo not given) | -4.12% | –
41 | CCc1ccc(S(=O)(=O)Nc2cc3c(cc2N2CCCCC2)n(C)c(=O)c(=O)n3C)cc1 | – | 2.82 µM (active)
42 | COc1cccc(OC)c1C(=O)Nc1nnc(C(C)C)s1 | – | 3.98 µM (active)
43 | CCOC(=O)c1ccccc1N1C(=O)C2Sc3[nH]c(=O)sc3C(/C=C/c3ccccc3)C2C1=O (stereo not given) | 27% | –
44 | Cn1c(=O)c(=O)n(C)c2cc(S(=O)(=O)CCC(=O)N3CCCCC3)ccc21 | 6.48% | –
45 | CCC(C)c1ccc(NC(=S)N2CCCC2)cc1 (stereo not given) | -46% | –
46 | CN(C)c1ccc(/C=C/C(=O)c2ccc(C(C)(C)C)cc2)cc1[N+](=O)[O-] | – | 12.6 µM (active)
47 | Cn1c(NC(=O)c2ccccc2)nc2ccccc21 | -89.1% | –
48 | CCOC(=O)CC1COCCN1C(=O)c1cc(COc2ccc(F)c(F)c2)on1 (stereo not given) | -7.11% | –
49 | O=C1/C(=C/c2ccc(F)cc2)SC(=S)N1CCCC(=O)N1CCCCC1CCO (stereo not given) | -51.5% | –
50 | O=C(CSc1ccc(-c2ccccn2)nn1)Nc1ccccc1 | -103% | –
